Experimental data: PubChem BioAssay AID1159580 (chemical genetic matrix, 2015)
Where “and” joins values, the source holds several entries; their conditions need not be identical. Equal values may be shown once. Screen size: about 5,500 compounds; about 2,000 (36%) were called active. Inconclusive results (about 18%) are left out. Rule as the data show it: active = normalized growth mostly below about 0.91 (no sharp cut-off); inconclusive = no clear call, values can overlap the other calls; inactive = mostly above about 0.92. This is one part of the list.

Assay: chemical genetic growth profiling, strain panel (AID 1159580);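 also: tested at 20 µM; growth read once vehicle control cultures reached saturation at 30 °C; 1 = growth at the plate median or of vehicle wells; lower values mean less growth of the strain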
Conditions: S. cerevisiae deletion strains, growth OD

Measured: normalized growth

COc1cc2c(cc1OC)C1Cc3ccc(OC)c(OC)c3CN1CC2 (stereo unspecified)
inactive: locus YAL021C, strain ccr4, stronger effect = lower value 0.983 | locus YAL026C, strain drs2, stronger effect = lower value 0.972 | locus YAL030W, strain snc1, stronger effect = lower value 0.983 | locus YBL061C, strain skt5, stronger effect = lower value 0.976 | locus YBR009C, strain hhf1, stronger effect = lower value 0.972 | locus YBR021W, strain FUR4, stronger effect = lower value 0.981 | locus YBR023C, strain chs3, stronger effect = lower value 0.968 | locus YBR171W, strain sec66, stronger effect = lower value 0.965 | locus YBR229C, strain ROT2, stronger effect = lower value 0.985 | locus YBR231C, strain swc5, stronger effect = lower value 0.983 | locus YBR279W, strain paf1, stronger effect = lower value 0.983 | locus YCL011C, strain gbp2, stronger effect = lower value 0.985 | locus YCL016C, strain dcc1, stronger effect = lower value 0.999 | locus YCL029C, strain bik1, stronger effect = lower value 0.998 | locus YCL061C, strain MRC1, stronger effect = lower value 0.983 | locus YCL069W, strain vba3, stronger effect = lower value 0.955 | locus YCR088W, strain abp1, stronger effect = lower value 0.979 | locus YDL005C, strain med2, stronger effect = lower value 0.974 | locus YDL035C, strain GPR1, stronger effect = lower value 1 | locus YDL040C, strain nat1, stronger effect = lower value 0.987 | locus YDL074C, strain BRE1, stronger effect = lower value 0.989 | locus YDL101C, strain DUN1, stronger effect = lower value 1 | locus YDL134C, strain PPH21, stronger effect = lower value 1.03 | locus YDL185W, strain tfp1, stronger effect = lower value 0.984 | locus YDL192W, strain arf1, stronger effect = lower value 0.991 | locus YDR001C, strain nth1, stronger effect = lower value 0.984 | locus YDR069C, strain doa4, stronger effect = lower value 0.972 | locus YDR101C, strain arx1, stronger effect = lower value 0.988 | locus YDR137W, strain rgp1, stronger effect = lower value 0.967 | locus YDR159W, strain sac3, stronger effect = lower value 0.972 | locus YDR162C, strain NBP2, stronger effect = lower value 1.06 | locus YDR195W, strain ref2 0.955 | locus YDR297W, strain sur2, stronger effect = lower value 0.975 | locus YDR318W, strain mcm21, stronger effect = lower value 1 | locus YDR334W, strain swr1, stronger effect = lower value 0.965 | locus YDR335W, strain msn5, stronger effect = lower value 0.97 | locus YDR388W, stronger effect = lower value 0.985 | locus YDR392W, strain spt3, stronger effect = lower value 0.982 | locus YDR502C, strain sam2, stronger effect = lower value 1 | locus YEL003W, strain gim4, stronger effect = lower value 0.978 | locus YEL037C, strain rad23, stronger effect = lower value 0.982 | locus YEL061C, strain CIN8 (second series), stronger effect = lower value 0.95 | locus YEL061C, strain CIN8, stronger effect = lower value 1.02 | locus YER015W, strain faa2, stronger effect = lower value 0.984 | locus YER016W, strain bim1, stronger effect = lower value 0.97 | locus YER110C, stronger effect = lower value 0.982 | locus YER111C, strain swi4, stronger effect = lower value 0.973 | locus YER155C, strain BEM2 (second series), stronger effect = lower value 0.972 | locus YER155C, strain BEM2, stronger effect = lower value 0.988 | locus YER167W, strain BCK2, stronger effect = lower value 0.998 | locus YFR010W, strain ubp6, stronger effect = lower value 0.96 | locus YGL078C, strain dbp3, stronger effect = lower value 0.985 | locus YGL086W, strain mad1, stronger effect = lower value 0.955 | locus YGL167C, strain pmr1, stronger effect = lower value 0.978 | locus YGL173C, strain kem1, stronger effect = lower value 0.987 | locus YGL227W, strain vid30, stronger effect = lower value 0.979 | locus YGL240W, strain doc1, stronger effect = lower value 0.973 | locus YGL248W, strain PDE1, stronger effect = lower value 1.03 | locus YGL253W, strain hxk2, stronger effect = lower value 0.97 | locus YGR135W, strain pre9, stronger effect = lower value 1.01 | locus YGR252W, strain gcn5, stronger effect = lower value 1.01 | locus YHR013C, strain ard1, stronger effect = lower value 0.977 | locus YHR027C, strain rpn1, stronger effect = lower value 1 | locus YHR030C, strain SLT2, stronger effect = lower value 0.996 and 0.965 | locus YHR079C, strain IRE1 (second series), stronger effect = lower value 0.995 | locus YHR079C, strain IRE1, stronger effect = lower value 0.979 | locus YHR094C, strain hxt1, stronger effect = lower value 0.978 | locus YHR129C, strain ARP1, stronger effect = lower value 1 | locus YHR142W, strain chs7, stronger effect = lower value 0.976 | locus YHR200W, strain rpn10, stronger effect = lower value 0.992 | locus YIL066C, strain RNR3, stronger effect = lower value 1.02 | locus YIL073C, strain SPO22, stronger effect = lower value 1.05 | locus YIL125W, strain kgd1, stronger effect = lower value 1 | locus YIR030C, strain dcg1, stronger effect = lower value 0.987 | locus YJL092W, strain hpr5, stronger effect = lower value 0.952 | locus YJL095W, strain BCK1 (second series), stronger effect = lower value 0.975 | locus YJL095W, strain BCK1, stronger effect = lower value 1.04 and 0.988 | locus YJL115W, strain asf1, stronger effect = lower value 0.967 | locus YJL129C, strain trk1, stronger effect = lower value 0.956 | locus YJL134W, strain LCB3, stronger effect = lower value 0.983 | locus YJL154C, strain vps35, stronger effect = lower value 0.981 | locus YJL164C, strain tpk1, stronger effect = lower value 0.99 | locus YJL166W, strain qcr8, stronger effect = lower value 0.99 | locus YJL168C, strain set2, stronger effect = lower value 0.989 | locus YJL187C, strain SWE1 (second series), stronger effect = lower value 1.01 | locus YJR043C, strain POL32, stronger effect = lower value 1.01
